Test results: PubChem BioAssay (Tox21)
Inconclusive results are not listed. Activity calls are given as the source filed them. Unless noted, the call rests on the fitted dose curve; in most records, active means well fitted curve in the direction sought with a large enough effect in the repeat runs; inconclusive means weak or mixed curves; inactive means no such curve, though single readings can be large; an effect the other way counts as inactive or inconclusive.

Key:
[1] = qHTS assay to identify small molecule antagonists of the estrogen related receptor (ERR) signaling pathway from Tox21 library - cell viability counter screen (AID 1224834); further: on the % scale 0 is the no-effect control and ±100 the full control effect; nearly all actives have a fitted effect of over 30% in size
Summary of the method: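 Multiplexed viability counter screen in ERR cells: 17.5 h compound exposure at 37 C, CellTiter-Fluor added, 30 min at 37 C/5% CO2, fluorescence read.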

[2] = molecular target: Luciferin 4-monooxygenase (Photinus pyralis) (UniProt P08659); experiment: qHTS assay to identify small molecule inhibitors of firefly luciferase (AID 1224835); further: on the % scale 0 is the no-effect control and ±100 the full control effect; nearly all actives have a fitted effect of over 25% in size
Summary of the method: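 Quantitative HTS format; KM concentrations of both substrates. Purified P. pyralis FLuc activity quantified from luminescence images.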

[3] = qHTS assay to identify small molecule agonists of the constitutive androstane receptor (CAR) signaling pathway - cell viability counter screen (AID 1224836); further: nearly all actives have a fitted effect of over 45% in size; further: potency means the concentration at half of the fitted maximal effect; on viability change, negative = cytotoxic: on the % scale 0 is the no-effect control and ±100 the full control effect
Summary of the method: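 Cells were seeded and incubated 4 hrs. Compounds were added across 15 concentrations together with PK11195 at 0.75 uM final. Plates were incubated 23 hrs at 37 C. CellTiter-Fluor was added and fluorescence measured.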

[4] = qHTS assay to identify small molecule antagonists of the constitutive androstane receptor (CAR) signaling pathway - cell viability counter screen (AID 1224837); further: nearly all actives have a fitted effect of over 45% in size; further: potency means the concentration at half of the fitted maximal effect; on activity change, negative = cytotoxicity: on the % scale 0 is the no-effect control and ±100 the full control effect
Summary of the method: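 Read-out: CellTiter-Fluor fluorescence after 23 hr at 37 C/5% CO2. Cells: HepG2 double-stable for hCAR and CYP2B6-2.2kb. Compounds tested at 15 concentrations in the presence of CITCO, final concentration 50 nM.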

[5] = qHTS assay to identify small molecule antagonists of the estrogen related receptor signaling pathway with the pleiotropic PPARgamma coactivator (PGC) from Tox21 10K library - cell viability counter screen (AID 1224840; active means well fitted cell-killing curve with a large enough effect in the repeat runs, not every such curve was filed as active; further: nearly all actives have a fitted effect of over 40% in size; further: potency means the concentration at half of the fitted maximal effect)
Summary of the method: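 Fluorescence read-out of CellTiter-Fluor viability reagent, added after cells had been exposed to compound in DMSO for 17.5 h at 37 C; 30 min development at 37 C/5% CO2. Cells: PGC/ERR line, 2,000/well.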

[6] = molecular target: Thyrotropin receptor (Homo sapiens) (UniProt P16473); experiment: qHTS assay to identify small molecule agonists of the thyroid stimulating hormone receptor (TSHR) signaling pathway (AID 1224843; calls by dose curve; further: on the % scale 0 is the no-effect control and ±100 the full control effect; nearly all actives have a fitted effect of over 45% in size)
Summary of the method: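 Using 15 concentrations per compound in triplicate, cAMP production was monitored in TSHR-HEK293 cells after 30 min compound incubation at RT; HTRF reagents followed, with fluorescence intensity recorded after 1 h.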

[7] = qHTS assay to identify small molecule agonists of the hypoxia (HIF-1) signaling pathway - cell viability counter screen (AID 1224844; calls by dose curve; further: on the % scale 0 is the no-effect control and ±100 the full control effect; nearly all actives have a fitted effect of over 50% in size)
Summary of the method: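 CellTiter-Glo luminescence read-out, 30 min RT, taken in the same wells as the beta-lactamase HRE reporter assay; HRE-bla ME-180 cells, 0.5% dialyzed FBS, 17 hr compound treatment at 37C, 5% CO2.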

[8] = qHTS assay to identify small molecule agonists of H2AX (AID 1224845; active means well fitted activation curve with a large enough effect in the signal ratio in the repeat runs, not every such curve was filed as active; the % refers to the signal ratio; further: on the % scale 0 is the no-effect control and ±100 the full control effect)
Summary of the method: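 Wild-type CHO-K1 cells plated overnight, then exposed 3 hr at 37C to compounds at 15 concentrations (0.76% DMSO). Lysed, then HTRF anti-pH2AX(S139)-cryptate/anti-H2AX-d2 detection after 24 hr at room temperature; emissions 665 and 620 nm.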

[9] = qHTS assay to identify small molecule agonists of the hypoxia (HIF-1) signaling pathway (AID 1224846; active means well fitted activation curve with a large enough effect in the signal ratio in the repeat runs, not every such curve was filed as active; the % refers to the signal ratio; further: on the % scale 0 is the no-effect control and ±100 the full control effect)
Summary of the method: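 Beta-lactamase FRET read-out (CCF4-AM substrate) from ME-180 cells carrying an HRE-driven bla reporter, after 17 hrs compound exposure at 37C/5% CO2. Cells were seeded at 2,000 per well in 0.5% dialyzed FBS medium and preincubated 5 hrs.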

[10] = qHTS RealTime-Glo MT Cell Viability Assay in HepG2 cells - 24 hour (AID 1224867); further: on the % scale 0 is the no-effect control and ±100 the full control effect; nearly all actives have a fitted effect of over 50% in size
Summary of the method: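 Real-time, nonlytic viability: 600 HepG2 cells/well mixed with NanoLuc enzyme plus prosubstrate; 5 h settle, compound (DMSO) added by pintool; luminescence monitored over 40 h at 37 C.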

[11] = qHTS RealTime-Glo MT Cell Viability Assay in HEK293 cells - 32 hour (AID 1224868); further: nearly all actives have a fitted effect of over 50% in size; further: potency means the concentration at half of the fitted maximal effect
Summary of the method: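 Cells + reagent dispensed (600 cells/well, HEK293) → 5 h at 37 C/5% CO2 → 23 nL compound in DMSO pinned → 40 h at 37 C → luminescence read at 0, 8, 16, 24, 32, 40 h.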

[12] = A CellTox Green Cytotoxicity Assay to monitor cytotoxicity in HEK293 cells - 0 hour (AID 1224869); further: on the % scale 0 is the no-effect control and ±100 the full control effect; nearly all actives have a fitted effect of over 50% in size
Summary of the method: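 Read-out: fluorescence of a cell-impermeant cyanine dye staining DNA of dead cells, proportional to cytotoxicity. HEK293, 600 cells/well with reagent, compound (23 nL DMSO) added after 5 h; reads at 0, 8, 16, 24, 32, 40 h.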

[13] = qHTS RealTime-Glo MT Cell Viability Assay in HepG2 cells - 40 hour (AID 1224870)
Summary of the method: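 HepG2 cells mixed with RealTime-Glo MT reagents (NanoLuc plus cell-permeant prosubstrate) were seeded at 600 cells/well, incubated 5 h at 37 C/5% CO2, then pinned with compounds in DMSO; nonlytic luminescence tracked viability during 40 h treatment.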

[14] = molecular target: Nuclear receptor subfamily 1 group I member 3 (Homo sapiens) (UniProt Q14994); experiment: qHTS assay to identify small molecule antagonists of the constitutive androstane receptor (CAR) signaling pathway (AID 1224838);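 further: HepG2 cells stably expressing hCAR with CYP2B6 luciferase reporter stimulated by CITCO; nearly all actives have a fitted effect of over 40% in size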; further: potency means the concentration at half of the fitted maximal effect
Summary of the method: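 Read-out: ONE-Glo luciferase luminescence after 30 min at room temperature. HepG2-CYP2B6-hCAR double-stable cells, compounds in 15-point titration plus 50 nM CITCO final, 24 h at 37 C/5% CO2.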

[15] = qHTS assay to identify small molecule antagonists of the estrogen related receptor signaling pathway with the pleiotropic PPARgamma coactivator (PGC) from Tox21 10K library (AID 1224841; call rule not given here; further: potency means the concentration at half of the fitted maximal effect)
Summary of the method: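 Luminescence read-out (One-Glo luciferase reagent, 30 min at room temperature) from PGC/ERR cells exposed to DMSO-dissolved test compounds for 18 h at 37 C; cells, 2,000 per well, had been preincubated 6 h before compound transfer.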

[16] = qHTS assay to identify small molecule agonists of the estrogen related receptor signaling pathway with the pleiotropic PPARgamma coactivator (PGC) from Tox21 10K library (AID 1224842); further: on the % scale 0 is the no-effect control and ±100 the full control effect; nearly all actives have a fitted effect of over 15% in size
Summary of the method: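 PGC/ERR reporter cells (NTP line) were seeded 2,000 per well, rested 6 h at 37 C/5% CO2, then pin-dosed with compounds in DMSO for 18 h at 37 C; luciferase read by One-Glo luminescence after 30 min at room temperature.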

[17] = qHTS assay to identify small molecule agonists of H2AX - cell viability counter screen (AID 1224847; calls by dose curve; further: top concentration of the series differs between compounds; on the % scale 0 is the no-effect control and ±100 the full control effect; nearly all actives have a fitted effect of over 30% in size)
Summary of the method: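 Cytotoxicity counter screen in wild-type CHO-K1 cells: a 3 hr compound treatment at 37C across 15 concentrations, followed by CellTiter-Glo luminescence to gauge viable cells.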

[18] = qHTS assay to identify small molecule antagonists of the estrogen related receptor (ERR) signaling pathway from Tox21 library (AID 1224848); further: nearly all actives have a fitted effect of over 50% in size; further: potency means the concentration at half of the fitted maximal effect
Summary of the method: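 Tox21 10K compounds in DMSO tested for ERR pathway antagonism in NTP's ERR cell line; 18 h, 37 C exposure; ONE-Glo luminescence.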

[19] = qHTS assay to identify small molecule agonists of the estrogen related receptor (ERR) signaling pathway from Tox21 library (AID 1224849; calls by dose curve; further: on the % scale 0 is the no-effect control and ±100 the full control effect; nearly all actives have a fitted effect of over 15% in size); conditions: ERR reporter cell line, ONE-Glo luciferase, 18 h; at 92.4 µM (top of the series) unless noted
Summary of the method: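 Luminescence readout (ONE-Glo, 30 min RT) after 18 h compound exposure at 37 C of NTP-supplied ERR reporter cells; cells were plated 6 h before compound addition by pin tool.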

[20] = molecular target: Nuclear receptor subfamily 1 group I member 3 (Homo sapiens) (UniProt Q14994); experiment: qHTS assay to identify small molecule agonists of the constitutive androstane receptor (CAR) signaling pathway (AID 1224839); further: potency means the concentration at half of the fitted maximal effect; nearly all actives have a fitted effect of over 15% in size
Summary of the method: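 Cells were plated and incubated 4 hrs, then dosed with compounds at 15 concentrations. PK11195 was added to 0.75 uM final. After 24 hrs at 37 C, luciferase luminescence was measured.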

Nuclear receptor subfamily 1 group I member 3 (Homo sapiens), sequence (Q14994 whole entry, looked up): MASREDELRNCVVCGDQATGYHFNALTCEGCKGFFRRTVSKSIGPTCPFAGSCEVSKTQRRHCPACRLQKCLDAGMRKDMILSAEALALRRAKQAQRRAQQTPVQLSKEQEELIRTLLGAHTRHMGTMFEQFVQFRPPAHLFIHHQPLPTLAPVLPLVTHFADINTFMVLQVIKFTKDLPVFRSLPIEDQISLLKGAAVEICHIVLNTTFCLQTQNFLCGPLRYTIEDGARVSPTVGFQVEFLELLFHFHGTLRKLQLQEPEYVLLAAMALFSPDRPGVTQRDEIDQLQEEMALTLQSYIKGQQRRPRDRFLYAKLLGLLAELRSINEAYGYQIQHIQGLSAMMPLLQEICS
Luciferin 4-monooxygenase (Photinus pyralis), sequence (P08659 whole entry, looked up): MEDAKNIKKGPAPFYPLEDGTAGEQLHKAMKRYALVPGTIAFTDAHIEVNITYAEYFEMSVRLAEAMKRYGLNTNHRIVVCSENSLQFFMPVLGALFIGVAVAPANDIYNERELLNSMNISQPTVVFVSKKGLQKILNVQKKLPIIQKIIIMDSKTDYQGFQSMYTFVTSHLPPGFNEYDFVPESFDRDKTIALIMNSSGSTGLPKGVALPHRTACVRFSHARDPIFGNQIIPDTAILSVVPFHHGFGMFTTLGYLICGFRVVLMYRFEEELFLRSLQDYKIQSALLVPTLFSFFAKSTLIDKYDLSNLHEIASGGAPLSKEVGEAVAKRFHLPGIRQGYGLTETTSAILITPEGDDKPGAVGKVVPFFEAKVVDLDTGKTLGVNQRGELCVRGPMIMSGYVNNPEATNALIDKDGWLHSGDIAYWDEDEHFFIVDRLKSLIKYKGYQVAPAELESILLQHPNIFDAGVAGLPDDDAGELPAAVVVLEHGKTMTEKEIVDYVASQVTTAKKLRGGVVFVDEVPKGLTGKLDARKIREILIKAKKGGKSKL
Thyrotropin receptor (Homo sapiens), sequence (P16473 whole entry, looked up): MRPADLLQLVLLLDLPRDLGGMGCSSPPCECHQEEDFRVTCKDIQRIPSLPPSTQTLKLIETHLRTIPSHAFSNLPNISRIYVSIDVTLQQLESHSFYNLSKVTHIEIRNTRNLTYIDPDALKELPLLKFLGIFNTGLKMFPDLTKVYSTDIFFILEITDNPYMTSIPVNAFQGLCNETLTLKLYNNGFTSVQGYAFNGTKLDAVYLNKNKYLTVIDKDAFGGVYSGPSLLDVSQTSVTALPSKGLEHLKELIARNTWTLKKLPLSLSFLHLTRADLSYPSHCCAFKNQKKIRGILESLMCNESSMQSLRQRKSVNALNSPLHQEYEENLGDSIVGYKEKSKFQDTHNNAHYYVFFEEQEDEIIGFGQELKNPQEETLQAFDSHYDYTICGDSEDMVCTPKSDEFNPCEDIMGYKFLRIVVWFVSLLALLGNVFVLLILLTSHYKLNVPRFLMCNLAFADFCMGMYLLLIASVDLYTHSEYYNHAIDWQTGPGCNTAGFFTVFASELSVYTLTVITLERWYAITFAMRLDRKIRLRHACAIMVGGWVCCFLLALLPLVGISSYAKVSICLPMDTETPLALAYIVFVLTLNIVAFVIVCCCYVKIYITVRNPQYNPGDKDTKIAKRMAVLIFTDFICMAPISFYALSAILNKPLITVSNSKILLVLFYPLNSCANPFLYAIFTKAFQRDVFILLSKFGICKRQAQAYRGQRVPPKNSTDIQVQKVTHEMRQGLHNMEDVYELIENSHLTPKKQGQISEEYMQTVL

O=NN1CCCCCC1
inactive: Potency [1] | Potency [2] | Potency [3] | Potency [4] | Potency [5] | Potency [6] | Potency [7] | Potency [8] | outcome [9] | Potency [10] | Potency [11] | Potency [12] | Potency [13]

O=C(CBr)Nc1ccc(Cl)cc1C(=O)c1ccccc1F
inactive: Potency [1] | Potency [2] | Potency [3] | Potency [4] | Potency [14] | Potency [5] | Potency [15] | Potency [16] | Potency [7] | Potency [8] | Potency [17] | Potency [18] | activity change, positive = activation [19] -13.3% [at 42.5 µM] | Potency [10] | Potency [11] | Potency [12] | Potency [13]

Cc1ccc(N)cc1C
inactive: Potency [1] | Potency [2] | Potency [3] | Potency [4] | Potency [14] | Potency [5] | Potency [15] | Potency [6] | Potency [7] | Potency [8] | outcome [9] | Potency [17] | Potency [18] | Potency [10] | Potency [11] | Potency [12] | Potency [13]

NCC(CC(=O)O)c1ccc(Cl)cc1 (centres undefined)
inactive: viability change, negative = cytotoxic [1] 4.17% [at 0.349 µM] | activity change, negative = inhibition [2] 0.511% [at 0.435 µM] | viability change, negative = cytotoxic [3] 7.94% [at 0.349 µM] | activity change, negative = cytotoxicity [4] 8.53% [at 0.349 µM] | viability change, negative = cytotoxic [5] 7.5% [at 0.349 µM] | activity, negative = inhibition [15] -1% [at 0.349 µM] | activation [6] 16.4% [at 0.349 µM] | activity change, negative = cytotoxicity [7] -2.38% [at 0.29 µM] | activation (H2AX phosphorylation) [8] 0.429% [at 0.582 µM] | activity change, negative = cytotoxicity [17] -1.04% [at 0.582 µM] | activity, negative = inhibition [18] 4.98% [at 0.349 µM] | activity change, positive = activation [19] 2.78% [at 0.349 µM] | activity change, negative = cytotoxicity [10] -0.0323% [at 0.29 µM] | activity change, negative = cytotoxic [11] 7.97% [at 0.29 µM] | cytotoxicity [12] -11.1% [at 0.29 µM] | activity change, negative = cytotoxic [13] -1.34% [at 0.29 µM]

O=S(=O)(O)C(F)(F)C(F)(F)C(F)(F)C(F)(F)F
active: Potency [20] 32.5 µM
inactive: Potency [1] | Potency [2] | Potency [3] | Potency [4] | Potency [16] | Potency [7] | Potency [8] | outcome [9] | Potency [10] | Potency [13]

CNC(C)Cc1ccccc1OC (centres undefined)
inactive: Potency [1] | Potency [2] | Potency [3] | Potency [4] | Potency [14] | Potency [5] | Potency [6] | Potency [7] | Potency [8] | outcome [9] | Potency [17] | Potency [10] | Potency [11] | Potency [12] | Potency [13]

O=[Se]=O
active: Potency [3] 21.5 µM | Potency [4] 21.5 µM | Potency [14] 27.1 µM | Potency [5] 17.1 µM | Potency [15] 13.6 µM | Potency [18] 30.4 µM | Potency [11] 17.3 µM
inactive: Potency [1] | Potency [2] | Potency [16] | Potency [6] | Potency [7] | Potency [8] | outcome [9] | activity change, positive = activation [19] -51.4% [at 42.5 µM] | Potency [10] | Potency [12]

O=C(O)COc1ccc(Cl)cc1
inactive: Potency [1] | Potency [2] | Potency [3] | Potency [4] | Potency [14] | Potency [5] | Potency [15] | Potency [6] | Potency [7] | Potency [8] | outcome [9] | Potency [17] | Potency [18] | activity change, positive = activation [19] 1.55% | Potency [10] | Potency [11] | Potency [12] | Potency [13]
